This is an account of results in PubChem BioAssay (NCI).

Test systems include T-47D breast; BT-549 breast; SW-620 colon; MCF7 breast; HCT-116 colon; HCC-2998 colon; KM12 colon; MDA-MB-435 melanoma.
Common to all, as to experiment: NCI-60 one-dose screen, 48 h (100 = growth as untreated, 0 = no growth, -100 = all killed)
Holding throughout (settings): 10 µM unless noted

This is part of a sample that, as a whole, favours compounds with a hit. Of some 83,000 tested, about 20% had one in any assay.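 Negative percent growth values reflect cell death: -40 means 40% of the cells present at the start died, and -100 means all died.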 A number with no mark means an inactive call. Calls of active or inactive are those of the source. The calls were made as follows: active = growth percent below 10; inactive = the rest.

Take `O=C1OC(c2nc3ccccc3s2)=C/C1=C\c1ccc(O)cc1`: the growth was 95.7% with T-47D breast; 111% in the assay with BT-549 breast; 94.4% with SW-620 colon; 100% in the assay with MCF7 breast; 99.8% in the assay with HCT-116 colon; 108% in the assay with HCC-2998 colon. Moreover, the growth with KM12 colon was 95%.

For the molecule `CS(=O)(=O)c1ccc(Nc2nc(N[C@H]3CCCC[C@H]3N)nc3cc[nH]c(=O)c23)cc1`, the growth in the assay on T-47D breast was -3.45% (active); in the assay with MDA-MB-435 melanoma it was -4.07% (active); in the assay with SW-620 colon it was 6.42% (active); with MCF7 breast, 5.47% (active); with HCT-116 colon, -2.19% (active); in the assay with HCC-2998 colon, -13.1% (active). Further, the growth in the assay with KM12 colon is 0.908% (active).

In the case of `CC(C)(C)c1ccc(/C=C/C(=O)Nc2ccc(O)cc2)cc1`, the growth was 64.4% in the assay with T-47D breast; 50.9% in the assay on MDA-MB-435 melanoma; 71% with SW-620 colon; 60.9% in the assay with MCF7 breast; 68.1% in the assay on HCT-116 colon; 97% in the assay with HCC-2998 colon. In addition, the growth with KM12 colon is 36.5%.

With `COc1ccc(/C=C/c2c(C(=O)/C=C/c3ccc(F)cc3)c(C)nc3ccccc23)cc1`, the growth with T-47D breast is 30.6%; with MDA-MB-435 melanoma, 41%; in the assay on SW-620 colon, 15.7%; in the assay on MCF7 breast it was 17%; in the assay on HCT-116 colon, 3.18% (active); in the assay on HCC-2998 colon, 34.6%. Also, the growth in the assay with KM12 colon was 58.3%.

In the case of `COc1ccc(C2CC(c3cccc(OC)c3)=NN2C(=O)c2cc(OC)c(OC)c(OC)c2)cc1` (stereo not drawn), the growth in the assay on T-47D breast was 29%; in the assay on MDA-MB-435 melanoma, -58.8% (active); in the assay with SW-620 colon, 22.5%; with MCF7 breast, 16.2%; in the assay with HCT-116 colon, 15.3%; with HCC-2998 colon it was -10.3% (active). In addition, the growth in the assay on KM12 colon was 15.4%.

As to `COC(=O)c1ccc(C2Nc3ccc(S(=O)(=O)Nc4ccc(C)c(C)c4)cc3C3OCCC23)cc1` (stereo not drawn), the growth with T-47D breast was 51.1%; in the assay with MDA-MB-435 melanoma it was 94.7%; in the assay with SW-620 colon it was 78.5%; in the assay with MCF7 breast, 43.1%; in the assay on HCT-116 colon, 62.1%; with HCC-2998 colon, 111%. In the assay on KM12 colon, the growth is 78.1%.

With `O=C(CSc1nccc(Nc2ccc(S(=O)(=O)Nc3nccs3)cc2)n1)c1ccc(F)cc1`, the growth was 84% in the assay on T-47D breast; 104% in the assay on MDA-MB-435 melanoma; 96.9% in the assay with MCF7 breast; 95.9% in the assay on HCT-116 colon; 107% in the assay on HCC-2998 colon; 106% with KM12 colon.

As to `CNC(=O)CCN1CCN(CC/C=C2\c3ccccc3Sc3ccc(Cl)cc32)CC1`, the growth is 85% in the assay on T-47D breast; 72.3% with MDA-MB-435 melanoma; 86.9% in the assay on SW-620 colon; 73.2% in the assay on MCF7 breast; 68.8% in the assay on HCT-116 colon; 83.6% with HCC-2998 colon. Further, the growth in the assay on KM12 colon is 62.3%.

With `O=S(=O)(O)c1ccc(N/N=C/c2ccccc2Cl)cc1`, the growth is 106% in the assay on T-47D breast; 102% in the assay with MDA-MB-435 melanoma; 108% in the assay with SW-620 colon; 99.2% with MCF7 breast; 104% in the assay on HCT-116 colon; 116% in the assay on KM12 colon.

Take `N=C1CCC(=N)c2c1c(O)c1ccccc1c2O`: the growth in the assay with T-47D breast is 89.5%; in the assay on MDA-MB-435 melanoma, 114%; in the assay on SW-620 colon it was 101%; in the assay on MCF7 breast, 138%; in the assay on HCT-116 colon, 101%; with KM12 colon, 96.8%.

In the case of `COc1ccc(NC(=O)CSc2nc(C)c(C(C)=O)n2-c2ccc([N+](=O)[O-])cc2)cc1`, the growth in the assay on T-47D breast is 87.8%; with SW-620 colon, 96.6%; in the assay on MCF7 breast it was 93.9%; with HCT-116 colon it was 86.5%; in the assay with HCC-2998 colon, 105%; with KM12 colon, 107%.

With `COc1cc(C(=O)c2cc(C)c3[nH]c4ccc(Cl)cc4c3c2C)cc(OC)c1OC`, the growth is 70.4% in the assay with T-47D breast; -21.7% (active) with MDA-MB-435 melanoma; 25.7% in the assay on SW-620 colon; 13.9% in the assay on MCF7 breast; 3.67% (active) with HCT-116 colon; -5.01% (active) in the assay on KM12 colon.

For `NC(N)=NN=C(c1ccccc1)c1ccccc1`, the growth is 12.2% with T-47D breast; -23.8% (active) in the assay with MDA-MB-435 melanoma; 28.1% in the assay with SW-620 colon; 16.3% with MCF7 breast; 29% in the assay with HCT-116 colon; 32.5% with KM12 colon.

On to `CC1(C)CC(=O)CC2(C1)N=C(N)Nc1nc3ccccc3n12` (stereo not drawn), for which the growth was 106% with T-47D breast; 104% in the assay with MDA-MB-435 melanoma; 109% in the assay with SW-620 colon; 89.4% in the assay on MCF7 breast; 96.8% with HCT-116 colon; 108% in the assay with KM12 colon.

Take `Cc1ccc2nc(NC(=O)CSc3nc(-c4ccccc4)c(C#N)c(=O)n3Cc3ccccc3)sc2c1`: the growth is -80.8% (active) in the assay with T-47D breast; 45.7% with MDA-MB-435 melanoma; 87.4% in the assay on SW-620 colon; 86.2% in the assay on MCF7 breast; 95.9% in the assay on HCT-116 colon; 118% in the assay on HCC-2998 colon. Moreover, in the assay with KM12 colon, the growth was 90.6%.

Take `CCN(CC)CCN1CC(O)=C(c2nc(-c3ccc(Cl)cc3)cs2)C1=N`: the growth in the assay on T-47D breast is 17.2%; in the assay on MDA-MB-435 melanoma, -62.4% (active); with SW-620 colon it was -56.2% (active); with MCF7 breast, 10.1%; in the assay on HCT-116 colon, 1.48% (active); in the assay with HCC-2998 colon it was -70.7% (active). In the assay on KM12 colon, the growth was 33.7%.

On to `O=C(c1ccccc1)c1c(/C=C/c2ccc(Cl)cc2)nc2ccccc2c1/C=C/c1cccs1`, for which the growth in the assay with T-47D breast is 94.6%; in the assay with SW-620 colon, 110%; in the assay on MCF7 breast, 92.3%; with HCT-116 colon, 95.8%; in the assay on HCC-2998 colon, 103%; with KM12 colon it was 99.3%.

Take `N#C/C(=C\c1ccc(-c2ccccc2F)o1)c1nc(-c2ccco2)cs1`: the growth with T-47D breast is 14.5%; in the assay on MDA-MB-435 melanoma, 101%; in the assay on MCF7 breast, 37.7%; with HCT-116 colon, 93%; with HCC-2998 colon it was 67.8%; with KM12 colon it was 63.9%.

In the case of `COc1ccc(-c2[nH]c(=S)n(C(CC3(C)NCC(=O)N3n3c(-c4ccccc4)cc(C)nc3=S)c3ccc(OC)cc3)c(=O)c2Br)cc1` (stereo not drawn), the growth in the assay on T-47D breast was 22.8%; in the assay with SW-620 colon, 37.2%; in the assay with MCF7 breast it was 16.5%; in the assay with HCT-116 colon it was 21.8%; with HCC-2998 colon, 61.2%; in the assay on KM12 colon it was 37%.
